# In PubChem BioAssay AID2314 (National Center for Advancing Translational Sciences (NCATS), 2010):
# The whole screen tested about 300,000 compounds, of which about 37,000 (12%) were called active. Only a selection was taken, and actives are over-represented in it overall. A number with no mark means an inactive call. Cut-off read from the data, not from the text of the source: active = max response mostly above about 13% (no sharp cut-off); inactive = mostly below about 14%.
# Experiment: Cycloheximide Counterscreen for Small Molecule Inhibitors of Shiga Toxin; note: read at 38.3 µM for the half of the compounds with a filed dose; 0% is about no effect
# Settings: cell reporter, cycloheximide protein synthesis inhibition counterscreen; active compounds read high
row,Compound,max response
1,COc1ccc(Cc2nnc(N/N=C/c3ccccc3O)[nH]c2=O)cc1OC,-1.41%
2,O=C(Nc1ccccc1F)C1C2C=CC3(O2)C1C(=O)N(c1cccnc1)C3C(=O)NC1CCCCC1 (stereo not given),41.8% (active)
3,CCn1c(SCC(=O)Nc2ccc3c(c2)OCCO3)nnc1C(C)C,-1.89%
4,CC/C(=N\NC(=O)c1ccccc1Cl)c1ccc(Br)s1,-0.594%
5,CCCCOc1ccc(-c2nnc(-c3ccco3)o2)cc1,28.1% (active)
6,CC(C)c1nc(-c2ccccn2)no1,22.8% (active)
7,CC(CN1CCCCC1)c1ccccc1 (stereo not given),-3.13%
8,COc1ccc(N(CC(=O)Nc2cc(OC)ccc2OC)S(=O)(=O)c2c(C)noc2C)cc1,-6.58%
9,Cc1cc(C)nc(N2CCN(c3ncnc4c3oc3ccccc34)CC2)n1,10.4%
10,O=C(Nc1nnc(S(=O)(=O)N2CCOCC2)s1)c1cccc(Br)c1,7.79%
11,COc1ccccc1N1CCN(C(=O)c2cc(=O)c3cc(C)ccc3o2)CC1,-2.83%
12,Cc1ccc(OCC(=O)NC(C)c2ccccc2)cc1C (stereo not given),-1.54%
13,Cc1cc(C(=O)NCCc2ccc(Cl)cc2)c(C)o1,49.4% (active)
14,COc1cc(C2/C(=C(\O)c3ccc4c(c3)CC(C)O4)C(=O)C(=O)N2c2nnc(C)s2)cc(OC)c1OC (stereo not given),-1.71%
15,Cc1cnc(C(=O)OCc2c(C)cc(C(C)(C)C)cc2C)cn1,-3.25%
16,O=S(=O)(NCCc1ccc(Cl)cc1)c1cccs1,7.85%
17,O=C1CN(C(=O)c2ccccc2F)C(c2ccc(F)cc2)c2cc(F)ccc2N1 (stereo not given),-4.28%
18,CC1(C)SC2c3ccccc3C(=O)N2[C@@H]1C(=O)NCc1ccco1 (stereo not given in full),-2.7%
19,O=C(N/N=C/c1ccc(OCc2ccccc2)cc1)c1ccc(O)cc1,18.7%
20,COc1ccc(CCNC(=O)CN2C(=O)COc3ccc(S(=O)(=O)N4CCCC4)cc32)cc1OC,-2.34%
21,CC/C(O)=C1\C(=O)CC(C)(C)CC1=NCCc1nc2ccccc2[nH]1,6.92%
22,OCC1(Cc2ccccc2C(F)(F)F)CCN(Cc2ccncc2)CC1,0.237%
23,CC(=O)Nc1ccc(S(=O)(=O)N2CCC(NC(=O)c3ccccc3)CC2)cc1,-2%
24,O=C(NC1CCN(C(=S)Nc2ccc(Cl)cc2)CC1)C1CCCCC1,-3.84%

row,Compound,max response
1,Cc1cnc(NC(=O)C2CCCC2)s1,23.2% (active)
2,Cc1cccc(C)c1NC(=O)COC(=O)c1ccccc1O,-0.421%
3,COc1ccc(CN2CCC(n3nccc3NC(=O)CCCc3ccccc3)CC2)cc1C,-6.15%
4,CC1(C)CC2CC(C)(CN2c2ncnc3ccc(Br)cc23)C1 (stereo not given),-0.269%
5,CCC(C)NC(=O)CCCc1ccccc1 (stereo not given),27.2% (active)
6,Cn1c(=O)c([N+](=O)[O-])c(Oc2ccccc2)c2ccccc21,-2.35%
7,Cc1ccc(CN(CC(=O)NC2CCCCC2)C(=O)c2csnn2)cc1,-2.39%
8,COc1ccc(C(=O)C2CCCN(C(=O)c3cc(C)on3)C2)cc1F (stereo not given),1.02%
9,Cc1cc(CN(C)C(=O)c2cc(COc3ccc(C)c(C)c3)on2)n[nH]1,46% (active)
10,CCc1ccccc1NC(=O)/C(=C/c1ccccc1)c1ccccc1,8.5%
11,Cc1ccc(N2CCN(/N=C/c3cccs3)CC2)cc1,7.5%
12,Cc1ccc(-c2nn(-c3ccccc3)cc2/C=C2\SC(=S)N(CCCCCC(=O)O)C2=O)o1,1.36%
13,CC(C)CC(=O)NC(=S)NCc1ccccc1,3.76%
14,COc1ccc(/C=C(\NC(=O)c2ccc(OC)c(OC)c2)C(=O)NCCc2c[nH]c3ccccc23)cc1,-2.44%
15,CC(NC(=S)NNS(=O)(=O)c1ccc(C(C)(C)C)cc1)c1ccccc1 (stereo not given),-3.09%
16,COc1ccc(NC(=O)CN2C(=O)CSC2=O)cc1,-1.12%
17,O=C(O)c1cccnc1NC1CCCC1,-2.86%
18,CC(=O)N1CCc2c(sc(NC(=O)CCS(=O)(=O)c3ccccc3)c2C#N)C1,6.75%
19,COc1ccc2c(c1)C(c1cccs1)=NNC(c1cccnc1)=N2,18.1%
20,COc1ccc(C(=O)N2CCCCC2C(=O)Nc2ccc(-n3nc(C)cc3C)cc2)o1 (stereo not given),-1.42%
21,O=C(Cc1c(Cl)cccc1Cl)NC1CC1,-4.84%
22,C/C(=N\Nc1ccc(S(N)(=O)=O)cc1[N+](=O)[O-])c1cccs1,-5.09%
23,CC(Oc1cccc(NC(=O)c2cccs2)c1)C(=O)c1ccccc1 (stereo not given),19.5% (active)
24,CCOc1ccc(-c2noc(CCC(=O)NC3CCCC3)n2)cc1OC,-5.32%

row,Compound,max response
1,COc1ccc(CNC(=O)C2CCN(C(=O)c3ccco3)CC2)cc1,-5.74%
2,CCCCOC(=O)CCCc1ccc([N+](=O)[O-])cc1[N+](=O)[O-],-1.18%
3,Cc1ccccc1NC(=O)NCC1CCN(Cc2cccc(Cl)c2)CC1,-4.17%
4,CSc1ncccc1C(=O)OCc1ccc(Br)cc1,36.2% (active)
5,O=C(/C=C/c1ccc(F)cc1)Nc1cccc(S(=O)(=O)Nc2cccc(C(F)(F)F)c2)c1,-2.37%
6,O=C(NCCCO)c1cc2c([nH]c3ccccc32)c(-c2ccc(F)cc2)n1,1.63%
7,CCOc1cc(/C=C2\SC(N3CCCCC3)=NC2=O)ccc1O,36.3% (active)
8,CC(C)C(=O)Nc1ccc(C(=O)NNC(=O)c2cccs2)cc1,19.4% (active)
9,N#Cc1cccc(CSc2ncnc(N)n2)c1,5.59%
10,CCCc1ccc(-c2c(C)sc(NC(=O)c3ccnn3C)c2C#N)cc1,-3.68%
11,Cn1c(CC(=O)Nc2ccc(F)cc2)nnc1SCC(=O)NC1CCCCC1,-1.89%
12,COc1cccc(CC2(CO)CCCN(Cc3nc(-c4cccs4)oc3C)C2)c1 (stereo not given),1.79%
13,c1coc(CNc2ncnc3ccccc23)c1,-1.39%
14,Cc1ccc(C(=O)Nc2c(C#N)c(C)c(C)n2Cc2ccccc2)cc1,-2.66%
15,C=CCN1C(=O)C(O)(CC(=O)c2ccc(Cl)cc2)c2ccccc21 (stereo not given),-1.68%
16,CN(C)CCCNC(=O)c1ccc2[nH]c3ccccc3c2c1,-1.73%
17,O=C(CSCc1ccc(Cl)cc1)N1CCCCC1,44.9% (active)
18,CCOc1ccccc1NC(=O)NC1CCCCCCC1,10.6%
19,COc1ccc(NS(=O)(=O)c2cc(NC(=O)C3CCCCC3)ccc2N2CCOCC2)cc1,-4.24%
20,O=C(CN(C(=O)CNC(=O)c1cccs1)c1cccc(F)c1)NC1CCCCC1,0.305%
21,CSc1ccccc1-c1nnc(-c2ccc(Cl)cc2)o1,29% (active)
22,O=C(N/N=C/c1ccco1)c1ccc(NC(=O)C2CC2)cc1,2.6%
23,COCc1cc(C(C)=O)ccc1OC,-7.85%
24,COC(=O)c1ccccc1NC(=O)c1ccc(C#N)cc1,14.4%

row,Compound,max response
1,O=C(Cn1ncc2c3ccccc3n(Cc3ccccc3)c2c1=O)NCc1ccccn1,-1.24%
2,Cc1cc(Cl)ccc1OCc1nc(-c2ccncc2)no1,35.5% (active)
3,COCCCNC(=S)NNC(=O)C(O)(c1ccccc1)c1ccccc1,-2.66%
4,CCOc1ccc(N(CC(=O)NCCc2ccc(F)cc2)S(=O)(=O)c2ccccc2)cc1,0.706%
5,C/C(=N\NC(=S)Nc1ccc(C)cc1)c1cc2ccccc2o1,20.6% (active)
6,CC1CC(C)CN(S(=O)(=O)c2cccc3nonc23)C1 (stereo not given),-1.35%
7,O=C(Cn1cnc([N+](=O)[O-])n1)NCCc1ccccc1,6.14%
8,COc1cccc(NC(=S)NC(=O)c2c(Cl)c(C)nn2C)c1,18.3%
9,COc1ccc(C(=O)NC(=S)N2CCNC(=O)C2CC(=O)OC(C)C)cc1 (stereo not given),0.131%
10,COc1ccc(C(=O)C2CCCN(S(=O)(=O)c3cccc(C)c3)C2)c(C)c1 (stereo not given),1.12%
11,COc1ccccc1C(=O)Nn1cnnc1,-2.95%
12,Cc1ccccc1CSc1nnc(-c2ccccn2)n1N,27% (active)
13,Cn1c(CC2Sc3ccccc3NC2=O)nnc1SCC(=O)c1ccc(Cl)cc1 (stereo not given),6.52%
14,O=C(CCc1nnc2ccc(NCc3ccco3)nn12)Nc1cc(F)ccc1F,-2.19%
15,COc1ccc(C2CC(c3cccs3)=NN2c2ccccc2)cc1 (stereo not given),41% (active)
16,Cc1ccc2oc(=O)c3cnn(CC(=O)N(Cc4ccco4)C4CCCCC4)c3c2c1,-5.66%
17,S=c1[nH]c(-c2cccs2)cn1-c1ccccc1,34.1% (active)
18,O=C1c2ccccc2NC(c2ccc(-c3cccc(Cl)c3)o2)N1O (stereo not given),38.7% (active)
19,COc1cc(C(=O)NNC(=O)c2ccc(S(=O)(=O)N3CCCCC3)cc2)cc(OC)c1OC,-1.13%
20,CCOC(=O)CNC(=O)/C(=C\c1ccc(F)cc1)NC(=O)c1ccccc1,-0.456%
21,Cn1c(=O)c2c(nc(NCCNC(=O)c3ccco3)n2Cc2ccccc2F)n(C)c1=O,-1.04%
22,CCOC(=O)CSc1nnc(-c2ccc([N+](=O)[O-])cc2)o1,-0.444%
23,Cc1onc(-c2ccccc2Cl)c1C(=O)NCCn1ccc2ccccc21,-2.37%
